# Assay results: PubChem BioAssay AID1851 (National Center for Advancing Translational Sciences (NCATS), 2009)
# Among all 16,000 compounds or so, about 2,600 (16%) were called active. Inconclusive results (about 20%) are left out. The call rests on the fitted dose curve; in most records, active means well fitted curve in the direction sought with a large enough effect; inconclusive means small, poorly fitted or top-dose-only effect, or effect the other way; inactive means no such curve, though single readings can be large or run the other way. Only a sample is shown.
# Target: Cytochrome P450 2D6 (Homo sapiens) (UniProt P10635)
# Experiment: Cytochrome panel assay with activity outcomes
# Details: recombinant CYP, pro-luciferin dealkylation, luminescence, p450-cyp2d6; series mostly up to 57.1 µM; activity, negative = inhibition: at the top concentration
# On the % scale 0 is the no-effect control and ±100 the full control effect.
# Chain of Cytochrome P450 2D6 (Homo sapiens) (P10635 whole entry, looked up): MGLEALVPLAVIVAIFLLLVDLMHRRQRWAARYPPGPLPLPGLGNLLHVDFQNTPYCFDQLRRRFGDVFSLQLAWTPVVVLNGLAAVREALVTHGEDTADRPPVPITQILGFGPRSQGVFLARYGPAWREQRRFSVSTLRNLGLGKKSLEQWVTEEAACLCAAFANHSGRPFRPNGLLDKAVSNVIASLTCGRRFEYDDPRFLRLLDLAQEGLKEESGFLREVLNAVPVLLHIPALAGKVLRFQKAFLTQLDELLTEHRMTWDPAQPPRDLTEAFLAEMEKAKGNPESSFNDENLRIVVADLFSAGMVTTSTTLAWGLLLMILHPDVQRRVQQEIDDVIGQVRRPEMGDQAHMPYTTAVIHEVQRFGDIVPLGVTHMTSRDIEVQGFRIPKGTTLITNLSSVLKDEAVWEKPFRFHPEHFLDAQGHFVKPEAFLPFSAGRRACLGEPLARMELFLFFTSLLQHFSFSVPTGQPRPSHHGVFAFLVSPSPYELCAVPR
Compound,"activity, negative = inhibition",AC50
O=C(O)[C@H](Cc1cc(I)c(O)c(I)c1)C1CCCCC1,10.8% [at 11.4 µM] (inactive),
O=c1c2ccccc2nnn1CSc1nnc(COc2ccc(Cl)cc2)n1Cc1ccco1,-20.5% (inactive),
CC(C)(C)NC(=O)C(=O)N/N=C/c1ccc(Br)cc1,-2.47% (inactive),
CN(C)c1ccc(-c2ccc3ncnc(N(C)C)c3c2)cc1,6.19% (inactive),
COc1ccc(-c2cc(C(F)(F)F)nc(N3CCCCC3)n2)cc1OC,-22.7% (inactive),
CON(C)C(=O)c1nnc2c(n1)[nH]c1ccccc12,-2.74% [at 11.4 µM] (inactive),
O=C(c1csnn1)N1CCC2(CC1)CCN(c1ccncc1)CC2,-18.6% (inactive),
O=S(=O)(Nc1cccnc1Cl)c1ccc2c(c1)OCCO2,0.444% (inactive),
COC(=O)[C@@]1(Cc2ccc(OC)cc2)[C@H]2c3cc(C(=O)N4CCCC4)n(CCc4c[nH]c5cc(F)ccc45)c3C[C@H]2CN1C(=O)c1ccccc1,0.678% (inactive),
CSc1nc(C)cc(Nc2ccc(O)c(CN3CCOCC3)c2)n1,-3.84% [at 11.4 µM] (inactive),
Cc1ccc(C)c(NC(=O)C2CC3c4ccccc4C2c2ccccc23)c1 (centres undefined),,0.2 µM (active)
C#CCCCO/N=C1/C[C@@H](O)[C@@H](O)[C@@H]2[C@H]3C(=O)N(c4ccc(F)cc4F)C(=O)[C@@H]3CC[C@H]12,-3.2% [at 11.4 µM] (inactive),
N#C/C(=C\Nc1ccccn1)C(=O)C1CC1,5.79% [at 11.4 µM] (inactive),
c1ccc(-c2csc3ncn4cnnc4c23)cc1,16.6% (inactive),
N[C@@H](Cc1ccc(O)c(O)c1)C(=O)O,,inactive
CCCC1(C(=O)OC)C=C2C(=C(c3ccccc3)C(=O)C2C)CN1 (centres undefined),-9.45% (inactive),
[O-][N+]1(CC[N+]2([O-])CCCCC2)CCCCC1,3.01% [at 11.4 µM] (inactive),
COC(=O)c1ccc(CCc2cc(O)ccc2O)cc1,7.07% [at 11.4 µM] (inactive),
COc1ccc(-n2c(=O)c(C)nc3cnc(N4CCNCC4)nc32)cc1,-4.6% (inactive),
Cc1cccc(CN2CCN([C@@H](c3ccccc3)c3ccc(Cl)cc3)CC2)c1,,3.16 µM (active)
Cc1nn(S(=O)(=O)c2cccs2)c(C)c1Sc1ccc([N+](=O)[O-])cc1,,2.24 µM (active)
C[C@@H](C[C@H](N)C(=O)O)C(=O)O,14.5% [at 11.4 µM] (inactive),

Compound,"activity, negative = inhibition",AC50
Cc1nc2ccc(S(=O)(=O)NC(CC(C)C)C(=O)O)cc2s1 (centres undefined),25.2% (inactive),
CCOC(=O)Cc1csc(NC(=O)c2ccc(S(=O)(=O)N3CCCCC3)cc2)n1,1.88% (inactive),
CCCC[P+](CCCC)(CCCC)Cc1ccc(NC(=O)[C@@H](Cc2ccc3ccccc3c2)NC(=NC2CCCCC2)NC2CCCCC2)cc1,15.3% (inactive),
CCOC(=O)COc1c(OC)cc(Cl)cc1C1Nc2ccccc2C(=O)N1c1cccc(C)c1 (centres undefined),-3.19% (inactive),
Cc1cnc(CNc2ncnc3ccc(-c4ccccc4Cl)cc23)cn1,,15.8 µM (active)
C[N+]1(C)CCC(OC(=O)C(c2ccccc2)c2ccccc2)CC1,-11.7% (inactive),
COc1ncc2ncc(=O)n(Cc3cccs3)c2n1,-10.7% (inactive),
Cc1cccc(CSCCNC(=O)c2ccc(N(C)S(=O)(=O)c3ccccc3)cc2)c1,,3.98 µM (active)
COc1cccc(Nc2ncc3nc(CCc4ccccc4)c(=O)n(C4CC4)c3n2)c1,-14.9% (inactive),
CC(C)NC(=O)N1CCCC2(CCN(C(=O)c3cccn3C)CC2)C1,-1.09% (inactive),
CC(C)(C)NS(=O)(=O)c1ccc(NC(=O)C(Sc2ccccc2)c2ccccc2)cc1 (centres undefined),,3.55 µM (active)
Cc1cccn2c(/C=N/OCc3ccc(F)cc3)c(-c3ccc(Cl)cc3)nc12,-15.9% (inactive),
CN(C)c1ncc2nc(-c3ccc(F)cc3)c(=O)n(Cc3ccc(F)cc3)c2n1,4.91% (inactive),
C[C@@H]1Cc2ccccc2N1NC(=O)c1ccc(Cl)c(S(N)=O)c1 (some centres undefined),-10.6% [at 25.6 µM] (inactive),
N[C@H](Cc1ccc(Cl)cc1)C(=O)O,-8.94% (inactive),
CCN1C(=O)[C@H]2[C@H]3[C@H](O)[C@H](O)C/C(=N/OC[C@@H](O)COCc4ccco4)[C@H]3CC[C@@H]2C1=O,-6.12% [at 11.4 µM] (inactive),
CCSC[C@@H](N)C(=O)O,-5.75% [at 11.4 µM] (inactive),
CN(CCC#N)C(=O)c1ccc(CNS(=O)(=O)c2ccc(F)cc2)cc1,,28.2 µM (active)
O=C(CC1C(=O)N(c2ccc(Cl)cc2)C(=S)N1CCc1ccncc1)Nc1ccc(F)cc1 (centres undefined),,2.24 µM (active)
COc1ccccc1CNS(=O)(=O)c1ccc2[nH]cc(C(=O)O)c(=O)c2c1,11.4% (inactive),
O=C(Nc1ccc2c(c1)Cc1ccccc1-2)[C@@H]1[C@H](C(=O)O)[C@]2(Cl)C(Cl)=C(Cl)[C@@]1(Cl)C2(Cl)Cl,-10.2% [at 11.4 µM] (inactive),
COc1ccc(CNc2ccnc(-c3ccc(C(=O)N(C)C)cc3)n2)c(OC)c1,-5.55% (inactive),

Compound,"activity, negative = inhibition",AC50
CO[C@H]1COC(=O)[C@@H](CCSC)NC(=O)C/C=C\[C@@H](C)[C@H](OC)COC(=O)[C@@H](OCc2ccccc2)/C=C\[C@@H]1C,-4.06% [at 11.4 µM] (inactive),
N[C@@H](Cc1c[nH]c2ccccc12)C(=O)O,0.396% (inactive),
CCOC(=O)c1c(C)c(C(=O)N2CCN(C(=O)c3ccco3)CC2)c(C)n1C,16.8% (inactive),
CN(C)c1ncc2nc(-c3ccccc3)c(=O)n(C3CC3)c2n1,-20.7% (inactive),
CCNc1ncc2nc(-c3cccs3)c(=O)n(Cc3cccs3)c2n1,-19.8% (inactive),
Cc1cccc(C)c1NC(=O)c1cc2c(=O)c3ccccc3oc2nc1C(F)(F)F,27.2% (inactive),
O=C(O)CCNc1ccccc1C(=O)O,3.09% [at 11.4 µM] (inactive),
CO[C@H]1COC(=O)C/C=C\[C@H](C)[C@@H](OC)COC(=O)[C@H](Cc2ccccc2)NC(=O)C/C=C\[C@@H]1C,-13.7% [at 11.4 µM] (inactive),
O=C(CSc1ccc(C(F)(F)F)cc1[N+](=O)[O-])Nc1ccccc1,-20.2% (inactive),
CC(=O)Nc1ccc(Nc2ncnc3c2cnn3-c2ccccc2)cc1,-16.2% (inactive),
Cc1ccc(C(=O)Nc2cc(Cl)ccc2OC(=O)c2ccc(C)cc2)cc1,-21.9% (inactive),
O=C1[C@H]2[C@H]3[C@H](O)[C@H](O)C/C(=N/OCc4ccccc4)[C@H]3CC[C@@H]2C(=O)N1C[C@@H]1CCCO1,4.75% [at 11.4 µM] (inactive),
Cc1cccc(N/C(N)=N/c2nc(C)cc(C)n2)c1,,2.82 µM (active)
Cc1cccc(CNc2ncncc2-c2ccccc2C)c1,,3.98 µM (active)
Clc1ccc(C(c2nnnn2C2CCCC2)N2CCN(Cc3ccncc3)CC2)cc1 (centres undefined),,1.26 µM (active)
CCN(CC)C(=O)CSc1nc(O)cc(=O)n1CC,-3.51% (inactive),
Clc1ccccc1OCCCCN1CCCC1,,11.2 µM (active)
O=c1c[n+](CCCC[n+]2cc(=O)o[nH]2)[nH]o1,-2.36% [at 11.4 µM] (inactive),
Cc1cc(C2C(C#N)=C(N)OC3=C2C(=O)CC(C)(C)C3)c(C)s1 (centres undefined),4.82% (inactive),
O=S(=O)(c1ccccc1)N1CCC2(CCCN(Cc3nccs3)C2)CC1,12% (inactive),
